Columns and labels:
Assay in all cases: PBM binding z-score (relative to random genomic background probes); higher = stronger binding; sequences stand for … in GC…GCGATTGACAGCGTAGAATGAAGG
[1] = tested on: FXR:RXRa (NR concentration 270 nM, RXRa partner concentration 90 nM)
How it was run: (§1)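 On custom Agilent 4×180K arrays, double-stranded probes with 34-nt variable regions carried direct-repeat seeds, single-nucleotide variants, half-site ablations or random human genomic background. Ligand-free nuclear receptor dimers were applied for 1 h, and binding was read with antibodies against each partner (one per run). Binding z-scores come from regression-normalized fluorescence, with the random background probes as reference.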

[2] = tested on: LXRa:RXRa (NR concentration 270 nM, RXRa partner concentration 90 nM)
How it was run: as §1

[3] = tested on: LXRa homodimer (NR concentration 270 nM)
How it was run: as §1

[4] = tested on: LXRb:RXRa (NR concentration 270 nM, RXRa partner concentration 90 nM)
How it was run: as §1

[5] = tested on: LXRb homodimer (NR concentration 270 nM)
How it was run: as §1

[6] = tested on: PPARa:RXRa (NR concentration 270 nM, RXRa partner concentration 90 nM)
How it was run: as §1

[7] = tested on: PPARg:RXRa (NR concentration 180 nM, RXRa partner concentration 90 nM)
How it was run: as §1

[8] = tested on: PPARg:RXRa 270nM:90nM, anti-RXR (NR concentration 270 nM, RXRa partner concentration 90 nM)
How it was run: as §1

[9] = tested on: PPARg:RXRa 30nM:10nM, anti-RXR (NR concentration 30 nM, RXRa partner concentration 10 nM)
How it was run: as §1

[10] = tested on: PPARg:RXRa 90nM:30nM, anti-RXR (NR concentration 90 nM, RXRa partner concentration 30 nM)
How it was run: as §1

[11] = tested on: PPARg:RXRa DBDmut IVT, anti-RXR (DBD mutation: RXRa K156A/R161A, NR concentration 270 nM, RXRa partner concentration 90 nM)
How it was run: as §1

[12] = tested on: PPARg:RXRa IVT, anti-PPARg (NR concentration 270 nM, RXRa partner concentration 90 nM)
How it was run: as §1

[13] = tested on: PPARg DBDmut:RXRa IVT, anti-PPARg (DBD mutation: PPARg1 K132A/R137A, NR concentration 270 nM, RXRa partner concentration 90 nM)
How it was run: as §1

[14] = tested on: PPARg DBDmut IVT, anti-PPARg (DBD mutation: PPARg1 K132A/R137A, NR concentration 270 nM)
How it was run: as §1

[15] = tested on: PPARg homodimer (NR concentration 180 nM)
How it was run: as §1

[16] = tested on: PXR:RXRa (NR concentration 270 nM, RXRa partner concentration 90 nM)
How it was run: as §1

[17] = tested on: PXR homodimer (NR concentration 270 nM)
How it was run: as §1

[18] = tested on: RARa:RXR (NR concentration 270 nM, RXRa partner concentration 90 nM)
How it was run: as §1

[19] = tested on: RARa homodimer (NR concentration 270 nM)
How it was run: as §1

[20] = tested on: RARb:RXRa (NR concentration 270 nM, RXRa partner concentration 90 nM)
How it was run: as §1

Sequence | PBM binding z-score [1] | PBM binding z-score [2] | PBM binding z-score [3] | PBM binding z-score [4] | PBM binding z-score [5] | PBM binding z-score [6] | PBM binding z-score [7] | PBM binding z-score [8] | PBM binding z-score [9] | PBM binding z-score [10] | PBM binding z-score [11] | PBM binding z-score [12] | PBM binding z-score [13] | PBM binding z-score [14] | PBM binding z-score [15] | PBM binding z-score [16] | PBM binding z-score [17] | PBM binding z-score [18] | PBM binding z-score [19] | PBM binding z-score [20]
CTACCCAGGTGAACAAGGTCGTTGATTACTATTC | 0.858 | 0.806 | 0.13 | 1.4 | -0.485 | 1.99 | 0.957 | 0.672 | 0.076 | 0.194 | 1.84 | 2.27 | 0.299 | -0.0404 | 0.541 | 2.03 | 0.96 | 1.61 | 0.91 | 1.29
CCTACTGGGCCATTCAGAGGTCTTTGATCATATG | -0.281 | -0.261 | -0.37 | -0.49 | -0.94 | 0.481 | 0.251 | 0.437 | -0.397 | -0.188 | 4.08 | 3.47 | -0.147 | -0.677 | 0.234 | -0.375 | 0.0887 | -0.471 | -0.345 | 0.306
TGAATGAGGTTAAAGATCAGTGAACGTGGCGTCG | 3.15 | 2.41 | -0.442 | 1.55 | -0.0397 | 4.69 | 5.57 | 6.1 | 4.77 | 6.78 | 2.37 | 3.44 | 0.722 | 0.242 | 1.24 | 2.01 | 0.152 | 3.08 | -0.0565 | 2.09
TCATATAGGTAAAGGTGAACGTCGAACGATATGA | 1.01 | 1.27 | -0.125 | 1.25 | -0.0636 | 3.18 | 4.94 | 4.76 | 4.7 | 5.08 | 3.97 | 4.38 | 1.68 | 1.19 | 1.37 | 0.966 | 0.23 | 1.74 | 0.665 | 2.09
ACTCGGAGGAGAAAGGTCAGAGCTACGCCAGTGA | 2.6 | 3.16 | 0.746 | 2.72 | -0.215 | 3.8 | 3.76 | 4.3 | 2.61 | 4.29 | 0.262 | 1.73 | -0.454 | -0.291 | 2.29 | 3.09 | 0.0761 | 3.7 | 1.26 | 3.93
TTACCAAGGTGAAAGGTCGTTCATGCACGCCTTG | 3.83 | 3.72 | 0.593 | 3.18 | -0.344 | 5.32 | 8.83 | 8.22 | 8.68 | 8.9 | 2.97 | 5.04 | 0.222 | 0.115 | 1.16 | 3.93 | 0.838 | 5.63 | 0.139 | 3.06
CCTAGTTGGTCACGAGGTCACACACCGGATATGA | 4.38 | 3.84 | 2.36 | 3.94 | 0.56 | 5 | 5.28 | 4.91 | 2.28 | 3.65 | 3.54 | 5.42 | 0.987 | 1.28 | 2.99 | 4.79 | 1.97 | 4.87 | 1.29 | 4.14
CCTACTGAGCCATTCAGAGGTCATTGATCATATG | 2.84 | 4.67 | 6.83 | 3.88 | 1.24 | 3.63 | 0.797 | 1.84 | 0.239 | 1.39 | 0.787 | 1.12 | 0.0537 | 0.233 | 3.19 | 4.96 | 3.63 | 4.44 | 1.71 | 2.87

Source: the supplement of paper PMC6555819
